From PubChem
TDP1 cell noCPT: qHTS for Inhibitors of human tyrosyl-DNA phosphodiesterase 1 (TDP1): qHTS in cells in absence of CPT | actives 15% (n = 420,000) | Potency, µM (doses to about 46.2 µM), for the others: top-dose activity change, negative = growth inhibition, usual class: inhibitors | DT40 Tdp1-/- hTDP1 cells, no CPT, ATP luminescence, 48 h; also: potency is read from the fitted curve at half-maximal effect; nearly all actives have a fitted effect of over 55% in size
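Cells were dispensed at 400 per well, compounds added by pin tool, plates incubated ≥48 hr at 37 °C, then CellTiter-Glo added for 30 min at room temperature before luminescence reading. Line: DT40 Tdp1-/- complemented with hTDP1; camptothecin omitted.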
IL-1B inflam inh: inflammasome signaling inhibition, IL-1 beta readout | THP-1 LPS/ATP IL-1B secretion, AlphaLISA, 16 h; stronger effect = lower value | activity change, % at 57.5 µM | actives 4.7% (n = 360,000) | AID 743279; in the data active = activity change below about -50%; inconclusive = mostly about -30% to -49%
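Secreted IL-1B measured by AlphaLISA bead assay after 16 h compound exposure of THP-1 cells; compounds (final up to 57.5 uM) added 1 h before LPS (250 ng/mL) and ATP (1.25 mM) stimulation; lower signal means less secretion.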
LDHA inh: blocks human lactate dehydrogenase A; P00338; purified LDHA, NADH/diaphorase-resazurin fluorescence; stronger effect = lower value; activity change, % (values are at about 110 or 230 µM); actives 0.15% (n = 480,000); AID 1347041; in the data active = activity change below about -30%; inconclusive = mostly about -25% to -30%;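 also: plate controls were DMSO wells for no effect and wells without enzyme for full effect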
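Human LDH5 at 2 nM final in Tris HCl pH 7.4 with 0.06 mM NADH and 0.2 mM pyruvate, reacted 5 minutes at room temperature. Remaining NADH coupled via diaphorase/resazurin; resorufin fluorescence read at 0 and 20 minutes, normalized to enzyme-free and DMSO wells.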
TDP1 cell CPT: growth inhibition of DT40 Tdp1-/-;hTDP1 cells with camptothecin (screen for TDP1 inhibitors) | chicken DT40 Tdp1-/-;hTDP1 cells + 20 nM CPT, ATP luminescence, 48 h | Potency, µM (doses to about 46.2 µM), for the others: at the top dose activity change, negative = growth inhibition, actives largely listed as inhibitors | actives 12% (n = 420,000) | AID 686979; also: potency is read from the fitted curve at half-maximal effect; nearly all actives have a fitted effect of over 55% in size
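Chicken DT40 Tdp1-/- cells complemented with human TDP1, 400 cells/well, exposed to compounds plus 20 nM camptothecin for at least 48 h at 37 C; viability read as ATP content by CellTiter-Glo luminescence.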
RORgamma inh: inhibitors of mouse ROR gamma transcriptional activity; AID 2551; Drosophila S2 Gal4-RORgamma UAS-luciferase reporter, 20 h; Potency, µM (series often up to 53.6 µM), without a hit: at the highest dose activity change, negative = inhibition, usual class: inhibitors; actives 5.4% (n = 310,000); P51450; also: potency is read from the fitted curve at half-maximal effect; nearly all actives have a fitted effect of over 60% in size
Target sequence (P51450 whole entry, looked up, the tested form may be a part): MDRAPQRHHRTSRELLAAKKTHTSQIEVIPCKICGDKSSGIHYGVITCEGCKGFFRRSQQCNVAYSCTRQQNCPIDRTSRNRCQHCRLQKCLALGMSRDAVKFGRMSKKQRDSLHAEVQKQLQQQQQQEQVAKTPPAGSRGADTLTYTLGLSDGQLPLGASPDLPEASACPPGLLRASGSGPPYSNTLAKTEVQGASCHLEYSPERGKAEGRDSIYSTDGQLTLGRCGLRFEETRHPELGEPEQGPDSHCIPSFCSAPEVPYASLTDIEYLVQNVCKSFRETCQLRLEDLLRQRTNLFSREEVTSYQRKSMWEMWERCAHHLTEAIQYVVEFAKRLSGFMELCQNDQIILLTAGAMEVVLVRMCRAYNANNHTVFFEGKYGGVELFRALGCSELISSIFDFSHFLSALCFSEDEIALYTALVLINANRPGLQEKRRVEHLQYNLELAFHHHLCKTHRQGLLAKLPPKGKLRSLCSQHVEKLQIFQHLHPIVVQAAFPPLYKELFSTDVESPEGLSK
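ROR gamma transcriptional activity was tracked as Gal4-UAS luciferase output in stably transfected Drosophila Schneider cells, with compound added 1 hr before 700 uM copper sulfate induction and a 20 hr ambient-temperature incubation.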
VP16 counter: counter-screen for ROR gamma inhibitors: Gal4-VP16 reporter | Drosophila S2 Gal4-VP16 UAS-luciferase, luminescence, 20 h | Potency, µM (series often up to 53.6 µM), without a hit: at the highest dose activity, negative = inhibition, most hits filed as inhibitors | actives 3.5% (n = 310,000) | AID 2546;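 also: Gal4-VP16 expression switched on by copper sulfate through the metallothionein promoter; potency is read from the fitted curve at half-maximal effect; nearly all actives have a fitted effect of over 50% in size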
Numbers without * were called inactive; ? = inconclusive; . = no result shown; [ ] = dose if it differs, or a comment. An excerpt weighted towards active compounds, which were near 18% of everything screened. Unless noted, calls follow the shape of the dose curve; as a rule, active = well fitted curve in the direction sought with a large enough effect; inconclusive = small, poorly fitted or top-dose-only effect, or another doubt; inactive = no such curve, though single readings can be large; an effect the other way counts as inactive or inconclusive. Unless noted, % is scaled to controls: 0 for no effect and ±100 for the full control effect.

SMILES	TDP1 cell noCPT	IL-1B inflam inh	LDHA inh	TDP1 cell CPT	RORgamma inh	VP16 counter
CCc1cccc(N=c2c([N+](=O)[O-])nn(-c3ccc4c(c3)OCCO4)n2O)c1	3.3µM*	0	-2	1.8µM*	-3%	?
COCCNc1nc(NCc2ccccc2)nc2ccsc12	9.2µM*	-26	-13	21µM*	.	.
Clc1ccccc1N1CCN(Cc2nnc(-c3ccc(Br)s3)o2)CC1	.	.	1	.	.	.
CN(C)S(=O)(=O)N(CC(=O)NCCSCc1cccc(Cl)c1)c1ccccc1	23µM*	.	3	?	.	.
Cc1cc(C(=O)N2CCN(S(=O)(=O)c3ccccc3C#N)CC2)c(C)o1	1%	12	-8	-17%	.	.
CC(=O)c1ccc(OC(=O)c2ccccc2F)cc1OC(=O)c1ccccc1F	.	.	9	.	.	.
CCC(C)NC(=O)c1ccccc1NS(=O)(=O)c1cccc(C(=O)O)c1 (stereo unspecified)	.	.	7	.	.	.
CNC(=S)N/N=C/c1cc(Br)c(OCc2ccncc2)c(OC)c1	?	-2	-3	?	-2%[1.91 µM]	?
CNS(=O)(=O)c1ccc(Oc2ccc3c(C(C)C)cc(=O)oc3c2)c([N+](=O)[O-])c1	.	.	-1	.	.	.
Cc1cnc(CN2CCCC(C(=O)c3ccc4c5c(cccc35)CC4)C2)[nH]1 (stereo unspecified)	?	-26	-8	?	11µM*	-26%
CC1=NN(c2nc(C)cc(C)n2)C(=O)C1Cc1ccc(Br)cc1 (stereo unspecified)	.	.	5	.	.	.
CCCCC(=O)n1nc(-c2ccc(Cl)cc2)nc1N	.	.	-23	.	.	.
COc1ccc(Cl)cc1S(=O)(=O)N1CCN(C(=O)c2n[nH]c(=O)c3ccccc23)CC1	16µM*	29	-1	18µM*	.	.
Cc1cccc(-c2cc3nc(C)cc(C)n3n2)c1	?	56	-6	1%	-37%	-14%
Cc1ccc(CCNC(=O)CCn2c(=O)c3cccn3c3ccc(F)cc32)cc1	18µM*	-18	-16	?	36%	2%
Cc1ccc(Oc2nc3c(C)cccn3c(=O)c2/C=C(\C#N)C(N)=O)cc1	13µM*	?	1	?	-16%	-6%
CCC(=O)c1ccc(OCC(=O)Nc2ccccc2C(=O)N2CCCCC2)cc1	16µM*	-62*	-3	?	.	.
CCNC(=O)/C(C#N)=C/c1c(N2CCN(c3ccccc3)CC2)nc2ccccn2c1=O	?	20	1	?	-2%	0%
Cc1ccc(NC(=O)CCN2C(=O)NC3(CCCC3)C2=O)c(C)c1	3.3µM*	-13	-1	-2%	.	.
Cc1oc(-c2ccccc2)nc1C(=O)Nc1ccccc1Cc1ccccc1	.	.	8	.	.	.
Cc1cccc(-n2ncc3c(NNC(=O)C4CCCCC4)ncnc32)c1	.	.	-1	.	.	.
CCCCc1ccc2[nH]c(C(=O)OCC)cc2c1	.	.	-1	.	.	.
Cc1cc(C)c2c(n1)oc1c(=O)n(CC(=O)NC3CCCCC3)cnc12	.	.	5	.	.	.
O=c1c2c([nH]c3ccccc13)CCCCC2	?	45	-4	-28%	?	18µM*
Cc1cc(C)c(S(=O)(=O)N2CCC(n3c(CC(C)C)nc4cccnc43)CC2)c(C)c1	.	.	5	.	.	.
SMILES	TDP1 cell noCPT	IL-1B inflam inh	LDHA inh	TDP1 cell CPT	RORgamma inh	VP16 counter
COc1cc(C(=O)Nc2sc3c(c2C(N)=O)CCC(C)C3)cc(OC)c1OC (stereo unspecified)	-15%	.	1	?	.	.
CCOC(=O)Cn1c(=O)oc2cc(S(=O)(=O)N3CCN(c4cc(C)ccc4C)CC3)ccc21	?	.	4	18µM*	.	.
Cc1ccc(Cc2c(-c3cccc(Cl)c3)nc3ccc(Cl)cn23)cc1	?	7	-8	?	.	.
O=C(Nc1ccc(Cl)c(C(F)(F)F)c1)/C(=C/c1ccc(F)cc1)c1ccc(-c2ccccc2)cc1	.	.	0	.	.	.
Cc1ccc(NC(=O)c2sccc2C)cc1I	.	.	4	.	.	.
CCCC(=O)N(c1ccc2oc(C)c(C(C)=O)c2c1)S(=O)(=O)c1ccc(C)c([N+](=O)[O-])c1	16µM*	9	0	18µM*	?	?
C=CCOc1cccc(NC(=O)C2CCCCC2)c1	.	.	0	.	.	.
Cn1cccc1-c1cc(C(=O)N/N=C/c2cccc(O)c2)[nH]n1	?	-70*	-5	?	-8%	-9%
COC(=O)Nc1ccc(SCC(=O)c2ccc(Cl)cc2)cc1	?	-62*	-1	?	-33%	3%
Cn1c(=O)[nH]c(=O)c2c1nc(N1CCN(CC(N)=O)CC1)n2Cc1ccccc1Cl	.	.	-8	.	.	.
O=C(NNC(=S)NCc1ccccc1)c1ccc(Br)o1	?	32	2	-23%	8.9µM*	-23%
Cc1cccc(Nc2nc(N)c([N+](=O)[O-])c(N3CC(C)OC(C)C3)n2)c1 (stereo unspecified)	?	?	-8	?	-6%	-10%
COc1ccc(C(=O)N(Cc2ccco2)Cc2cccs2)c(O)c1	-6%	-18	6	-12%	21%	-18%
O=C(O)c1ccc(N=C2SCC(=O)N2Cc2ccccc2)cc1	0%	40	1	-12%	4%	-2%
O=C(Nc1ccc(S(=O)(=O)N2CCCCC2)cc1)C1=NN(c2ccccc2)C(=O)CC1	.	.	13	.	.	.
Cc1ccc(NC(=O)c2cnc3ccccc3n2)nc1	.	.	-5	.	.	.
O=C(Nc1ccccn1)C1CCCN(c2ncnc3c2nc2n3CCCCC2)C1 (stereo unspecified)	15µM*	66	0	?	-4%	7%
COc1ccc(CCNC(=O)Cc2ccc(OCc3ccccc3)c(OC)c2[N+](=O)[O-])cc1OCc1ccccc1	8.2µM*	30	-4	23µM*	?	3.2µM*
CNC(=S)N/N=C/c1cc(C)n(-c2ccc(Cl)c(Cl)c2)c1C	?	-8	-7	23µM*	0.79µM*	4.5µM*
CCOc1ccccc1NC(=O)CCS(=O)(=O)c1ccc2c(c1)CCN2C(=O)C1CC1	.	.	7	.	.	.
O=C(Nc1nccs1)c1ccc(S(=O)(=O)N2CCOCC2)cc1	16µM*	0	-1	?	?	?
COc1ccc(N2CCCCS2(=O)=O)cc1S(=O)(=O)N(C)CCc1ccncc1	.	.	0	.	.	.
O=C(NCc1ccccc1Cl)c1cccc(C(F)(F)F)c1	-14%	-80*	-8	3%	?	12%
